POLK inh = blocks human DNA polymerase kappa activity | Potency, µM (top dose mostly 107 µM), actives largely listed as inhibitors | Q9UBT6 | 400,000 tested, 0.53% active | purified Pol kappa, fluorescent DNA synthesis assay, 10 min
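Enzyme at 10 nM met test compounds for 15 min at room temperature. Substrate addition (50 nM final) began the reaction, which was monitored by fluorescence at 0 and 10 min.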
PGK inhibitor = T. brucei PGK inhibition | P07378 | PGK/GAPDH coupled, Kinase-Glo luminescence, 60 min | Potency, µM (top dose mostly 57.5 µM), most hits filed as inhibitors | 380,000 tested, 0.043% active | AID 602233; further: nearly all actives have a fitted effect of over 60% in size
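Luminescent ATP detection (Kinase-Glo Plus) follows a 60-minute room-temperature incubation, with wells lacking PGK as controls. Buffer: 100 mM TEA (pH 7.6), 5 mM MgCl2, 0.01% Tween-20. Coupling enzyme GAPDH (100 nM final) supplies unstable 1,3-BPG in-well.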
Pol iota inh = blocks human DNA polymerase iota activity; Pol iota fluorescent replication assay, 10 min; Potency, µM (highest dose often 115 µM), hits mostly inhibitors; 390,000 tested, 1% active; AID 588590
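Fluorescent replication assay read twice, at 0 min and 10 min after adding 50 nM (final) substrate. Enzyme (10 nM) and compounds were first incubated 15 min at room temperature; enzyme-free buffer wells were negative controls.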
Pol eta inh = blocks human DNA polymerase eta activity; Q9Y253; recombinant Pol eta, fluorescent DNA replication assay; Potency, µM (series often up to 114 µM), hits mostly inhibitors; 390,000 tested, 1.2% active
Target sequence (Q9Y253 whole entry, looked up): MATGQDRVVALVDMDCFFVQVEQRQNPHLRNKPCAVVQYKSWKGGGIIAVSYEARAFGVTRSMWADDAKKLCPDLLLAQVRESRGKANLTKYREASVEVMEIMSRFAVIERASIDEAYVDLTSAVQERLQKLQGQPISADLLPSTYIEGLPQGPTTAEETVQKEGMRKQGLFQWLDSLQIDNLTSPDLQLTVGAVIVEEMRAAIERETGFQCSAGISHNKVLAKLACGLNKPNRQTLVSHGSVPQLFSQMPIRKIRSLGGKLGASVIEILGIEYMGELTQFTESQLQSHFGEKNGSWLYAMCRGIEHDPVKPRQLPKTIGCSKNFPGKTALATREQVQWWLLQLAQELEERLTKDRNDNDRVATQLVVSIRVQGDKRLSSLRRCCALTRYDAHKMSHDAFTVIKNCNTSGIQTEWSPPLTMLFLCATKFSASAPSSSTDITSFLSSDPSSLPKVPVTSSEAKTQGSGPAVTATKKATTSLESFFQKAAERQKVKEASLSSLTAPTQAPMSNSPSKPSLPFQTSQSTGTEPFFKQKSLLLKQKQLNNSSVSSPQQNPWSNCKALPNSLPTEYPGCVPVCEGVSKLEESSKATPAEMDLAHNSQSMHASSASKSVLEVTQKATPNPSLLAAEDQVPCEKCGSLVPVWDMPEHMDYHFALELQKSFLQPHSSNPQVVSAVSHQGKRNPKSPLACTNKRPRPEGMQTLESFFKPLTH
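Fluorescent replication assay: 50 nM final substrate added after a 15 min room-temperature compound preincubation with 10 nM enzyme. Signal taken at 0 min and again at 10 min.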
FEN1 inhibitor = inhibitors of human flap endonuclease 1; Potency, µM (doses to about 114 µM), hits mostly inhibitors; Recombinant FEN1 flap cleavage, fluorescence, 15 min; 390,000 tested, 0.35% active; further: nearly all actives have a fitted effect of over 65% in size
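Nuclease activity of 10 nM FEN1 was measured after 15 min of room-temperature exposure to titrated compounds, by adding 50 nM flap substrate and reading plates at 0 and 15 min.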
Pol beta inh = inhibitors of human DNA polymerase beta | P06746 | Pol beta primer extension/strand displacement, fluorescence kinetic | 340,000 tested, 1.3% active | Potency, µM (top dose mostly 114 µM), usual class: inhibitors | AID 485314
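Pol beta (10 nM) and compounds were preincubated 15 min at room temperature, then 50 nM substrate (final) started primer extension/strand displacement. Reads were taken at 0 and 10 min; concentration-response data were fitted to a four-parameter Hill equation.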
Of the large screens only hits and unclear results are named; the others gave an inactive call. Rows were chosen to be rich in hits. Some 2.4% of all compounds tested hit in one or more screens of this group. The call rests on the fitted dose curve; in most records, active means well fitted curve in the direction sought with a large enough effect; inconclusive means small, poorly fitted or top-dose-only effect, or another doubt; inactive means no such curve, though single readings can be large; an effect the other way counts as inactive or inconclusive.

Cc1csc(NC(=O)CSc2nc3[nH]c(=O)cc(O)c3s2)n1	Pol eta inh 28µM (no result: Pol beta inh)
COc1cc2c3nnc(-c4ccc(F)cc4)c-3cn(Cc3ccc(F)cc3)c2cc1OC	FEN1 inhibitor inconclusive
C(=C\c1nccc2ccccc12)/c1ccc(N2CCOCC2)cc1	none (no result: PGK inhibitor, Pol eta inh, Pol beta inh)
O=c1nc(/C=C/c2cccn2-c2ccc([N+](=O)[O-])cc2)cc(C(F)(F)F)[nH]1	POLK inh 89µM, Pol iota inh 40µM, Pol eta inh 45µM, Pol beta inh inconclusive
CN(C)c1ccc(C(=C2C=CC(=[N+](C)C)C=C2)c2ccccc2)cc1	none (no result: PGK inhibitor, Pol iota inh, Pol eta inh, FEN1 inhibitor, Pol beta inh)
CCn1nc(C)c2c(-c3ccccc3)cc(=O)n(C(C)C(=O)NCc3ccccc3OC)c21 (configuration not stated)	none
Cc1nn(CC(=O)NCCc2cccs2)c(=O)c2nn(-c3ccccc3)c(C)c12	Pol iota inh 35µM, Pol beta inh inconclusive
CC(C)(C)n1ncc2c(=O)n(Cc3ccc(Cl)cc3C(F)(F)F)cnc21	none (no result: PGK inhibitor, Pol eta inh, Pol beta inh)
CN(CCO)c1ccc(C=NNc2ccc([N+](=O)[O-])cc2S(=O)(=O)Nc2ccccc2C(=O)O)cc1	Pol iota inh inconclusive, Pol eta inh inconclusive, FEN1 inhibitor 79µM (no result: Pol beta inh)
C=CCNc1nc(NC2CCN(C)CC2)c2cc(OC)c(OC)cc2n1	FEN1 inhibitor inconclusive (no result: PGK inhibitor, Pol eta inh, Pol beta inh)
Cc1ccc(C(=O)c2c(C)oc3c2C(=O)C(=O)c2ccccc2-3)cc1	Pol eta inh 45µM
C[C@@H](O)[C@@H]1C(=O)N2C(C(=O)O)=C([C@H]3CCCO3)S[C@H]12	none (no result: PGK inhibitor, Pol iota inh, Pol eta inh, FEN1 inhibitor, Pol beta inh)
C#CCOCCOCCOCCNc1nc(N2CCN(C(=O)[C@H](CCC(=O)O)n3cc(C(N)[C@H](C)CC)nn3)CC2)nc(N2CCN(C(=O)[C@H](CCC(=O)O)n3cc(C(N)[C@H](C)CC)nn3)CC2)n1 (some centres not stated)	Pol iota inh inconclusive, Pol eta inh 25.1µM
COc1ccccc1NC(=O)CCNS(=O)(=O)c1ccc2[nH]c(=O)oc2c1	POLK inh inconclusive, Pol iota inh inconclusive, Pol eta inh 25.1µM
C#CCOCCOCCOCCNc1nc(N2CCN(C(=O)[C@H](Cc3cc4ccccc4[nH]3)n3cc([C@@H](N)CC(C)C)nn3)CC2)nc(N2CCN(C(=O)[C@H](Cc3cc4ccccc4[nH]3)n3cc([C@@H](N)CC(C)C)nn3)CC2)n1	Pol iota inh inconclusive, Pol beta inh 28.2µM
CC1(C)Cc2nc3sc4c(=O)n(CC(=O)NCc5ccccc5)cnc4c3cc2CO1	none
CCOC(=O)C1CCN(c2ncnc3c2cnn3C)CC1	Pol beta inh 79µM
CCc1ccc(NCc2cc3cc4c(cc3n(CC(=O)Nc3ccccc3Cl)c2=O)OCO4)cc1	none
c1ccc(-c2nnc3sc(Cc4cccs4)nn23)cc1	Pol iota inh inconclusive, Pol beta inh 44.7µM
Oc1c(Br)cc(/C=N/n2c(-c3ccccc3)n[nH]c2=S)cc1Br	none
CCCCC1=CC2=C(c3ccco3)C(=O)C(C)(OC(=O)c3ccc(OC)cc3)C(=O)C2=CN1Cc1ccc(OC)cc1 (configuration not stated)	Pol beta inh 45µM (no result: POLK inh, PGK inhibitor, Pol iota inh, Pol eta inh, FEN1 inhibitor)
Cc1nnc(N/N=C/c2ccc([N+](=O)[O-])cc2)n1N	Pol iota inh inconclusive
Cc1oc2cc3oc(=O)c(CC(=O)N[C@H](C(=O)N[C@@H](C(=O)O)c4ccccc4)C(C)C)c(C)c3cc2c1C	POLK inh inconclusive, Pol iota inh 79µM
COc1ccc(/C=C(\C#N)C(=O)Nc2cccc3ncccc23)cc1OC	none
CCOC(=O)c1ccc(OCC2c3cc(OC)c(OC)cc3CCN2C(=O)c2ccc(S(=O)(=O)N3CCCC3)cc2)cc1 (configuration not stated)	none
COc1cccc(-n2c(-c3ccccc3F)nc3c(cnn3-c3ccc(C)cc3)c2=O)c1	Pol iota inh 16µM
C=CCn1c(SCC(=O)NCC2CCCO2)nc2scc(-c3ccc(OC)cc3)c2c1=O (configuration not stated)	none
Cc1ccc(CNC(=O)Cn2cc3c(n2)-c2c(oc(C(=O)N4CCOCC4)c2C)CC3)cc1	none
COc1cc(OC)c([N+](=O)[O-])cc1/C=N/NC(=O)c1ccncc1	Pol iota inh inconclusive, Pol eta inh 31.6µM
COc1cc(C(=O)Nc2nc(OC)c(-c3ccccc3)c(OC)n2)cc(OC)c1OC	Pol iota inh inconclusive, FEN1 inhibitor inconclusive, Pol beta inh 44.7µM
Cc1ccc2[nH]cc(C(O)c3c[nH]c4ccc(C)cc34)c2c1	none (no result: PGK inhibitor, Pol eta inh, Pol beta inh)
COc1ccc(NC(=O)CNC(=O)Cn2c(C)cc3ccccc3c2=O)cc1OC	Pol beta inh 32µM
COc1ccc2ccccc2c1C1CC(=O)N2CN(C3CCCCC3)CSC2=C1C#N (configuration not stated)	Pol iota inh inconclusive, Pol eta inh inconclusive, FEN1 inhibitor inconclusive, Pol beta inh 89µM
O=C(CN1C(=O)CC(c2ccc(F)cc2)=Nc2ccccc21)NCc1ccccc1Cl	none
CC(=O)Nc1ccc(S(=O)(=O)CC(=O)CS(=O)(=O)c2ccc(NC(C)=O)cc2)cc1	Pol eta inh 35µM (no result: POLK inh, Pol iota inh, FEN1 inhibitor, Pol beta inh)
CC1=C(C(=O)O)N2C(=O)C(NC(=O)C(N)c3ccc(O)cc3)C2SC1 (configuration not stated)	none (no result: PGK inhibitor, Pol iota inh, Pol eta inh, FEN1 inhibitor, Pol beta inh)
O=C(NC(CO)(CO)CO)c1coc(=O)c(Br)c1	none
CCc1ccc(CNC(=O)c2cc3c(=O)n(Cc4cccs4)ccc3nc2C)cc1	Pol iota inh inconclusive, Pol beta inh 50.1µM
O=C1N=C(N2CCOCC2)SC1=Cc1ccco1	none (no result: Pol beta inh)
COCC(C)N1C(=O)Cc2c1nc(N)c1c(N)nc(N3CCN(c4ccccc4F)CC3)c(C#N)c21 (configuration not stated)	Pol iota inh 17.8µM
COC(=O)c1ccc(CS(=O)(=O)c2ccc(F)cc2)o1	POLK inh inconclusive, Pol eta inh 22µM, Pol beta inh 35µM
CC1=Nc2ccccc2/C1=C\c1nc(-c2ccccc2)oc1O	Pol iota inh inconclusive
Cc1cccc(C)c1OCCCn1c(CCNC(=O)C2CCCCC2)nc2ccccc21	FEN1 inhibitor inconclusive
CC(NC(=O)c1cccc(NC(=O)c2nsc3ccccc23)c1)c1ccccc1 (configuration not stated)	Pol iota inh inconclusive
O=[N+]([O-])c1ccc(-c2c[nH]c(=S)[nH]2)cc1	POLK inh inconclusive, Pol iota inh inconclusive, Pol eta inh 40µM, Pol beta inh inconclusive
Cc1ccccc1NN=Nc1nc2c([nH]1)c(=O)n(C)c(=O)n2C	none
COc1ccc(Cn2c(CO)cnc2SCc2ccc(C)cc2)cc1	none
Cc1c(C)c2ccc(OCC(=O)Nc3ccc(S(N)(=O)=O)cc3)c(C)c2oc1=O	POLK inh inconclusive, Pol iota inh inconclusive, Pol eta inh inconclusive, FEN1 inhibitor inconclusive, Pol beta inh 32µM
